From PubChem BioAssay
Only some compounds are listed: those with a hit (about 7.3% of all), similar ones and a draw of the others.
FLuc modulator: firefly luciferase modulation, counter-screen for miR-21 project; purified FLuc, Km substrates, luminescence inhibition; Potency, µM (series often up to 57.5 µM), for inactives: at the top dose activity change, negative = inhibition, usual class: inhibitors; P08659; 6.9% of 360,000 active;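 also: plate controls were vehicle for no effect and reference inhibitor for full effect; nearly all actives have a fitted effect of over 55% in size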
Target sequence (P08659 whole entry, looked up): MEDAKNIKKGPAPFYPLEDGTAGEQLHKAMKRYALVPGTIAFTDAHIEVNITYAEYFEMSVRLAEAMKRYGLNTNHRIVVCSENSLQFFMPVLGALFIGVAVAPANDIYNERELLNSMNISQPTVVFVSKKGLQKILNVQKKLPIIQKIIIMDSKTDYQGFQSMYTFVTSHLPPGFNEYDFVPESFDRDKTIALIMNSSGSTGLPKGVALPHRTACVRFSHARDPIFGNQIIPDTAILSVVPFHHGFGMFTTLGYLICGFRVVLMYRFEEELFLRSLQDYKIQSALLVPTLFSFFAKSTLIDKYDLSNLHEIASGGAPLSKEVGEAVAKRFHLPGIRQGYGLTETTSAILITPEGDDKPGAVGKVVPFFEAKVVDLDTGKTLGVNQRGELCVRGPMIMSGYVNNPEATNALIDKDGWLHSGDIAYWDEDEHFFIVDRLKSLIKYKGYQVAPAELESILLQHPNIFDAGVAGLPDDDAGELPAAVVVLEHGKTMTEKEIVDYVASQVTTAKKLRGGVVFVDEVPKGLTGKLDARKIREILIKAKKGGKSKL
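Biochemical qHTS of compounds, final roughly 60 µM downward over six points, against 10 nM purified firefly luciferase using Km concentrations of substrates (10 uM D-luciferin, 10 uM ATP) in Tris acetate pH 7.5 buffer; luminescence output.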
ELG1 genotoxic: inducers of genotoxicity in HEK293T ELG1-luciferase cells; 1.3% of 330,000 active; HEK293T ELG1-luciferase reporter, luminescence, 16 h; Potency, µM (highest dose often 46 µM), for inactives: at the highest dose activity change, positive = activation, most hits filed as activators; also: % of control where 0% means no effect; nearly all actives have a fitted effect of over 60% in size
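HEK293T cells expressing luciferase-tagged ELG1 were treated with compound or DMSO for 16 hr at 37°C. Luciferase activity was then read after 30 min with ONE-Glo at room temperature; rising signal flags genetic stress.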
NPC1 prom act: activators of NPC1 promoter | Huh7 NPC1 promoter luciferase reporter, 24 h | Potency, µM (titrated, usually from 9.22 µM), without a hit: at the top dose activation, actives largely listed as activators | 2.4% of 320,000 active | AID 485313; also: % of control where 0% means no effect; nearly all actives have a fitted effect of over 60% in size
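Luminescence from an NPC1 promoter-driven luciferase reporter in stably transfected Huh7 cells was measured after 24 h compound treatment at 37 °C, followed by 10 min ambient incubation with luciferase detection reagent.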
Rab9 prom act: Rab9 promoter activation; 2.8% of 320,000 active; Potency, µM (top dose mostly 9.22 µM), for the others: at the highest dose activation, negative = inhibition, most hits filed as activators; Huh7 Rab9 promoter-luciferase reporter, luminescence, 24 h; also: % of control where 0% means no effect; nearly all actives have a fitted effect of over 60% in size
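Rab9 promoter-driven luciferase in stably transfected Huh7 cells; 1500 cells/well rested 2 h, exposed to compound in DMSO for 24 h at 37 °C, 5% CO2. Luminescence read 10 min after adding luciferase reagent at ambient temperature.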
SMN2 splice enh: enhancers of SMN2 splice variant expression. Potency, µM (doses to about 46.1 µM), for the others: top-dose activity change, positive = activation, actives largely listed as activators. AID 1458. 2.8% of 210,000 active. HEK293 SMN2-luciferase splicing reporter, luminescence, 30-36 h; also: % of control where 0% means no effect; nearly all actives have a fitted effect of over 55% in size
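HEK293 cells carry an SMN2 minigene-luciferase reporter in which exon 7 inclusion puts luciferase in frame. Cells were seeded at 2000 cells/well, attached for 10-12 hours, then exposed to compounds for 30-36 hours at 37C before ONE-Glo luminescence.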
p53 reactivation: mutant p53 re-activation in reporter cells. H1299 p53-A138V BP100-luciferase reporter, luminescence, 24 h. Potency, µM (titrated, usually from 92.2 µM), inactives show at the top dose activity change, positive = activation, usual class: activators. 0.063% of 320,000 active; also: % of control where 0% means no effect; nearly all actives have a fitted effect of over 45% in size
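p53-null H1299 cells stably carrying temperature-sensitive p53-A138V and a BP100-luciferase reporter were pinned with compounds (4-point, 1:5 series) and held 24 hrs at 37 deg C. Luminescence was read 10 min after detection reagent.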
The depositor's hits bear a star; ? = inconclusive; . = no result shown; [ ] = another dose, or the depositor's remark. Calls follow the shape of the dose curve; as a rule, active = well fitted curve in the direction sought with a large enough effect; inconclusive = small, poorly fitted or top-dose-only effect, or another doubt; inactive = no such curve, though single readings can be large; an effect the other way counts as inactive or inconclusive. Potency is read from the fitted curve at half-maximal effect.

SMILES	FLuc modulator	ELG1 genotoxic	NPC1 prom act	Rab9 prom act	SMN2 splice enh	p53 reactivation
CCCCCCCCCCC/C=C\C(C)(C)/C=C\CCCC(=O)O	.	.	2%[46.1 µM]	6%[46.1 µM]	-6%	.
CCCCC[C@H](O)/C=C/C=C\C=C\[C@@H](O)C/C=C\CCCC(=O)O	.	.	.	.	17%	.
O=C(c1ccc2oc(CCc3ccccc3)nc2c1)N1CCC(O)CC1	11µM*	?	1.3µM*	1µM*	.	?
COC1(C(F)(F)F)NC(=O)N(c2ccc(F)cc2)C1=O (configuration not stated)	1%	.	.	.	0%	.
Cn1ncc2c(N3CCN(c4ccccc4Cl)CC3)ncnc21	-9%	.	.	.	.	.
Cc1sc(NC(=O)C2C3CCC(O3)C2C(=O)O)nc1-c1ccc(CC(C)C)cc1 (configuration not stated)	15µM*	?	7%	20%	20%	?
Cc1ccc(C(O)Cn2nc(C)cc2C)cc1 (configuration not stated)	1%	1%	0%	-4%	.	4%
CCOC(=O)N1CCC(NC(=O)c2ccc3c(c2)N(Cc2ccc(Cl)cc2)C(=O)c2ccccc2S3(=O)=O)CC1	-3%	.	.	.	10%	.
COc1cc(OC)c(OC)cc1CNc1sc2c(c1C(=O)Nc1ccccc1OC)CCC2	5%	.	.	.	.	.
COCCn1c(SCc2ccc(C(=O)OC)o2)nc2cc(Cl)ccc2c1=O	-1%	-1%	1%	3.5µM*	-9%	4%
Cc1ccc(O)c(NC(=S)NC(=O)/C=C/c2ccco2)c1	-1%	?	-7%	26%	30%	1%
Oc1ccc(-c2cn3cc(C(F)(F)F)ccc3n2)cc1	0.67µM*	2.1µM*	0.79µM*	0.5µM*	0.89µM*	?
c1ccc2c(COn3nnc4ccccc43)cccc2c1	11µM*	8.9µM*	?	2.5µM*	.	?
CS(=O)(=O)c1cnc2c(-c3ccc(F)cc3)cnn2c1N	2.4µM*	?	0.79µM*	1.1µM*	?	?
Cc1ccc2c(c1)C1CN(C)CCC1N2C(=O)COc1ccccc1F (configuration not stated)	-1%	2%	-3%	-4%	.	-5%
C[C@@H](C(=O)Nc1ccc2c(c1)OCCO2)n1c(=O)[nH]c2ccccc2c1=O	15µM*	?	3%	18%	.	?
C/C(=N\NC(=O)c1c(Br)cnn1C)c1ccc(NC(=O)c2ccc(F)cc2)cc1	4%	16µM*	12%	2%	?	26%
Cn1c(-c2ccc3ccccc3n2)[n+](C)c2ccccc21	21µM*	-3%	-12%	-31%	.	14%
COC(=O)c1cccc(NC(=O)Cc2coc3cc(OC)ccc23)c1	17µM*	0%	21%	?	-41%	10%
COc1ccccc1NC(=O)CSc1oc(-c2ccc(F)cc2)nc1S(=O)(=O)c1ccc(Br)cc1	2%	.	.	.	6%	.
Cc1ccccc1Cn1ccc(-c2ccc3c(c2)OCO3)n1	15µM*	-1%	?	29%	5%	27%
CC(=O)N1c2ccc(S(=O)(=O)N3CCCCCC3)cc2CC1C(=O)NCc1cccc(C)c1 (configuration not stated)	0%	.	.	.	.	.
CCc1ccc2nc(NC(=O)c3cc(C)on3)sc2c1	6µM*	14%	-5%	?	?	9%
O=C(NCc1ccco1)c1ccc(-c2ccccc2Cl)o1	17µM*	16%	2%	30%	29%	8%
O=S(=O)(Nc1cccc(-c2ccc(N3CCCCCC3)nn2)c1)c1ccccc1Cl	8.5µM*	4%	19%	29%	.	10%
CCOC(=O)CCn1nc(C)c2c(C)n(-c3ccccc3)nc2c1=O	4%	.	.	.	6%	.
Cc1ccnc(NC(=O)CNC(=O)c2cccs2)c1	1%	3%	2%	-4%	.	1%
O=C(c1cc(-c2ccc(Br)cc2)on1)N1CCCCCC1	1.3µM*	16µM*	0.71µM*	0.63µM*	.	?
